The values that follow come from PubChem BioAssay (NCI).

Common to all, as to assay: NCI-60 one-dose screen, 48 h (100 = growth as untreated, 0 = no growth, -100 = all killed)
Holding throughout (conditions): 10 µM unless noted

For test [1], the system named is NCI-H23 lung.
Test [2] concerns NCI-H322M lung.
For test [3], the system named is HOP-62 NSCLC.
The subject of test [4] is NCI-H460 lung.
For test [5], the system named is HOP-92 NSCLC.
For test [6], the system named is NCI-H522 lung.
Test [7] concerns A549/ATCC NSCLC.
The test system of test [8] is 786-0 renal.
The test system of test [9] is COLO 205 colon.
For test [10], the system named is DU-145 prostate.
The test system of test [11] is K-562 leukemia.
In test [12] the test system is MALME-3M melanoma.
In test [13] the test system is MDA-MB-231 breast.
In test [14] the test system is RXF 393 renal.
Test [15] deals with SF-268 CNS.
Test [16] relates to SF-295 CNS.
In test [17] the test system is SF-539 CNS.
Test [18] deals with UACC-257 melanoma.
In test [19] the test system is M14 melanoma.
For test [20], the system named is NCI-H226 lung.

Where “and” joins values, the source holds several entries; their conditions need not be identical. Equal entries are not always repeated. The panel holds about 83,000 compounds, 20% with a hit somewhere; the sample as a whole holds those more often.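 Each cell line was grown in a 96-well plate and treated with one concentration of compound for 48 hours. Values below 10 were considered active.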 Calls of active or inactive are those of the source.

Consider `COc1ccc(NC(=S)Nc2ccccn2)cc1`, for which the growth in test [1] is 96% (inactive); in test [2], 97% (inactive); in test [3], 97.9% (inactive); in [4] it was 100% (inactive); in [5], 77% (inactive); in test [6], 98.4% (inactive). Moreover, the growth in [7] is 101% (inactive); in [8] it was 90.4% (inactive); in test [9], 110% (inactive); in [10], 93% (inactive); in [11], 87.1% (inactive); in [12] it was 80.6% (inactive). In addition, the growth in test [13] was 99% (inactive); in [14], 121% (inactive); in test [15] it was 90.7% (inactive); in test [16] it was 94.6% (inactive); in [17], 109% (inactive); in test [18], 104% (inactive). Besides, the growth in test [19] was 106% (inactive).

Consider `CCN(CC)CCC(CNc1ccnc2cc(Cl)ccc12)c1ccc(OC)cc1` (stereo unspecified), for which the growth in test [1] is 72.4% (inactive) and 66.1% (inactive); in test [20], 97.2% (inactive) and 95.5% (inactive); in [2] it was 60.4% (inactive) and 64.8% (inactive); in [3], 83.4% (inactive) and 77.7% (inactive); in test [4] it was 70.1% (inactive) and 62.9% (inactive); in test [6], 25.8% (inactive) and 20.3% (inactive). In addition, the growth in [7] is 78.9% (inactive) and 88.3% (inactive); in test [8] it was 62.1% (inactive) and 73.7% (inactive); in test [9] it was 33.3% (inactive) and -41.5% (active); in test [10], 84.7% (inactive) and 96.7% (inactive); in test [11] it was 6.83% (active) and 1.92% (active); in [12], -69.1% (active) and -65.7% (active). In addition, the growth in test [13] is 33.1% (inactive) and 44.1% (inactive); in test [14], 33.6% (inactive) and 38.1% (inactive); in test [15], 75.9% (inactive) and 76.8% (inactive); in test [16], 46.5% (inactive) and 1.95% (active); in test [17], -80.6% (active) and -66.8% (active); in test [18], -70% (active) and -74.4% (active). Further, the growth in [19] was -60.3% (active) and -78.3% (active).

Turning to `c1ccc2c(CC3=NCCN3)cccc2c1`, the growth is 96.3% (inactive) and 98.5% (inactive) in test [1]; 91.4% (inactive) and 100% (inactive) in test [20]; 98.1% (inactive) and 115% (inactive) in [2]; 112% (inactive) and 98.8% (inactive) in [3]; 108% (inactive) and 105% (inactive) in test [4]; 103% (inactive) and 90% (inactive) in test [6]. The growth was 97.6% (inactive) and 93.8% (inactive) in test [7]; 98.3% (inactive) and 99.9% (inactive) in test [8]; 113% (inactive) and 112% (inactive) in test [9]; 123% (inactive) and 114% (inactive) in [10]; 115% (inactive) and 107% (inactive) in [11]; 104% (inactive) and 113% (inactive) in test [12]. Further, the growth in test [13] is 105% (inactive) and 109% (inactive); in test [14], 105% (inactive) and 102% (inactive); in [15], 114% (inactive) and 109% (inactive); in test [16], 94.3% (inactive) and 100% (inactive); in test [17], 102% (inactive) and 95.8% (inactive); in test [18] it was 101% (inactive) and 97.1% (inactive). The growth in test [19] is 97.1% (inactive) and 99.3% (inactive).

Regarding `Cn1c(=O)c2[nH]c(CCCCCCCCc3nc4ccccc4[nH]3)nc2n(C)c1=O`, the growth in test [1] is 47.4% (inactive) and 55.2% (inactive); in test [2], 87.3% (inactive) and 99.6% (inactive); in [3], 57% (inactive) and 49.2% (inactive); in [4] it was 68.4% (inactive) and 73.6% (inactive); in test [5], 60.4% (inactive); in test [6], 72.8% (inactive). The growth in test [7] is 67.4% (inactive) and 70.1% (inactive); in test [8], 73.1% (inactive) and 75.1% (inactive); in test [9], 88% (inactive) and 99.6% (inactive); in test [10] it was 91.2% (inactive) and 82.7% (inactive); in [11] it was 30.9% (inactive); in test [12] it was 71.9% (inactive). In addition, the growth was 77% (inactive) and 60.9% (inactive) in [13]; 87.9% (inactive) and 101% (inactive) in test [14]; 83.5% (inactive) and 98.3% (inactive) in test [15]; 34.8% (inactive) and 35.9% (inactive) in test [16]; 78.2% (inactive) and 74.8% (inactive) in [17]; 39.7% (inactive) and 72% (inactive) in [18]. In test [19], the growth is 80.7% (inactive) and 80.8% (inactive).

Turning to `C/C(=N\NC(=O)c1ccncc1)c1ccccc1O`, the growth was 42.5% (inactive) and 30.4% (inactive) in [1]; 54.5% (inactive) and 58.8% (inactive) in test [20]; 30.3% (inactive) and 20.7% (inactive) in test [2]; 34.3% (inactive) and 33.7% (inactive) in test [3]; 19.3% (inactive) and 14% (inactive) in test [4]; 8.84% (active) in test [6]. The growth in [7] was 36.4% (inactive) and 40% (inactive); in test [8], 31.4% (inactive) and 22.6% (inactive); in test [9] it was 13.9% (inactive) and 8.85% (active); in test [10], 40.8% (inactive) and 45.2% (inactive); in test [11], 35.6% (inactive) and 35.4% (inactive); in [12], 65.6% (inactive) and 53.4% (inactive). In addition, the growth in [13] was 34.9% (inactive) and 36.2% (inactive); in test [14] it was 63.6% (inactive) and 75.4% (inactive); in [15] it was 37.1% (inactive) and 40.5% (inactive); in test [16], 40.2% (inactive) and 39.3% (inactive); in test [17], 52.9% (inactive) and 30.2% (inactive); in [18], 43.9% (inactive) and 25.1% (inactive). Further, in [19], the growth is 27.5% (inactive) and 33.5% (inactive).

Take `Nc1ccccc1SC1CC(=O)N(c2cccc3ccccc23)C1=O` (stereo unspecified): the growth in test [1] is 101% (inactive); in [20] it was 83.6% (inactive); in [2], 97% (inactive); in test [3] it was 90.5% (inactive); in [4], 99.3% (inactive); in test [8], 101% (inactive). Moreover, the growth in [9] was 105% (inactive); in [10] it was 111% (inactive); in test [11], 90.2% (inactive); in test [12], 101% (inactive); in test [13] it was 91.9% (inactive); in [14] it was 93% (inactive). Besides, the growth was 98.1% (inactive) in test [15], 94.7% (inactive) in test [16], 95.6% (inactive) in test [17] and 105% (inactive) in [19].

For the compound `Nc1nc(SC/C=C/CCl)c2[nH]cnc2n1`, the growth in [1] is 102% (inactive) and 98.1% (inactive); in test [20], 95.8% (inactive) and 131% (inactive); in test [2], 112% (inactive) and 115% (inactive); in test [3], 106% (inactive) and 99.8% (inactive); in [4] it was 105% (inactive); in test [6], 95.1% (inactive) and 86.7% (inactive). Besides, the growth was 102% (inactive) and 99.1% (inactive) in [8]; 104% (inactive) and 116% (inactive) in test [9]; 110% (inactive) in test [10]; 103% (inactive) and 90.7% (inactive) in [11]; 114% (inactive) and 92.3% (inactive) in [12]; 112% (inactive) and 102% (inactive) in test [13]. In addition, the growth was 112% (inactive) and 133% (inactive) in test [14]; 104% (inactive) and 107% (inactive) in test [15]; 97.2% (inactive) and 112% (inactive) in test [16]; 114% (inactive) and 97.5% (inactive) in test [17]; 94.7% (inactive) and 102% (inactive) in test [18]; 107% (inactive) and 98.9% (inactive) in test [19].

Regarding `O=C(N/N=C/c1cccc2ccccc12)C1CC1`, the growth in test [1] is 104% (inactive) and 89.3% (inactive); in [2] it was 98.1% (inactive) and 101% (inactive); in [3], 104% (inactive) and 116% (inactive); in test [4], 113% (inactive) and 104% (inactive); in test [5], 97.8% (inactive) and 95.1% (inactive); in [6], 98.8% (inactive) and 103% (inactive). Further, the growth is 100% (inactive) and 89.2% (inactive) in test [7]; 99.9% (inactive) and 99% (inactive) in test [8]; 112% (inactive) and 117% (inactive) in test [9]; 128% (inactive) and 120% (inactive) in [10]; 92.3% (inactive) and 114% (inactive) in test [11]; 110% (inactive) in [12]. For the same compound, the growth is 95.4% (inactive) and 91.3% (inactive) in [13]; 111% (inactive) and 110% (inactive) in test [14]; 115% (inactive) and 104% (inactive) in test [15]; 118% (inactive) and 92.9% (inactive) in test [16]; 111% (inactive) and 102% (inactive) in [17]; 103% (inactive) and 100% (inactive) in test [18]. In addition, the growth in test [19] is 110% (inactive) and 108% (inactive).

On to `O=C(O)CN(CCN(CC(=O)O)CC(=O)O)CCN(CC(=O)O)CC(=O)O`, for which the growth in [1] was -19% (active) and 104% (inactive) and 110% (inactive); in test [20] it was 15.7% (inactive) and 98.6% (inactive) and 90.3% (inactive); in test [2], -3.44% (active) and 107% (inactive) and 116% (inactive); in test [3], -75.5% (active) and 97.4% (inactive) and 99.5% (inactive); in test [4], -51.4% (active) and 119% (inactive); in test [6], -27.9% (active) and 107% (inactive) and 88.5% (inactive). Besides, the growth in test [7] is -85.5% (active) and 106% (inactive) and 98.9% (inactive); in [8] it was -20.3% (active) and 102% (inactive) and 105% (inactive); in [9], 23% (inactive) and 91.5% (inactive) and 104% (inactive); in [10], -12.6% (active) and 114% (inactive) and 106% (inactive); in [11], 4.41% (active) and 114% (inactive) and 103% (inactive); in [12], -4.09% (active) and 112% (inactive) and 102% (inactive). Moreover, the growth in test [13] was 35.8% (inactive) and 100% (inactive) and 90.7% (inactive); in test [14], -19.3% (active) and 108% (inactive) and 109% (inactive); in test [15] it was 1.46% (active) and 114% (inactive) and 105% (inactive); in test [16] it was -23.9% (active) and 112% (inactive) and 105% (inactive); in test [17], -42.7% (active) and 104% (inactive); in test [18], 0.783% (active) and 105% (inactive) and 102% (inactive). In test [19], the growth was 18.2% (inactive) and 88.8% (inactive) and 102% (inactive).

With `CN(C)CCC(=O)c1ccc(Cl)cc1`, the growth is 109% (inactive) and 86.8% (inactive) in test [1]; 99.3% (inactive) and 110% (inactive) in test [20]; 110% (inactive) and 116% (inactive) in test [2]; 112% (inactive) and 115% (inactive) in test [3]; 113% (inactive) and 114% (inactive) in test [4]; 79.8% (inactive) and -84.6% (active) in test [6]. Besides, the growth in test [7] is 109% (inactive) and 107% (inactive); in test [8] it was 104% (inactive) and 106% (inactive); in test [9] it was 121% (inactive) and 118% (inactive); in test [10], 112% (inactive) and 133% (inactive); in test [11], 110% (inactive) and 91.3% (inactive); in test [12], 106% (inactive) and 122% (inactive). For the same compound, the growth in [13] is 105% (inactive) and 107% (inactive); in test [14] it was 110% (inactive) and 121% (inactive); in [15], 105% (inactive) and 107% (inactive); in test [16] it was 117% (inactive) and 126% (inactive); in [17] it was 106% (inactive); in [18] it was 103% (inactive) and 104% (inactive). Besides, the growth in [19] was 98.6% (inactive) and 109% (inactive).
